According to PubChem BioAssay (NCATS):
Inconclusive results are not listed. Values without a mark were called inactive. The source made the active and inactive calls. The call rests on the fitted dose curve; in most records, active means well fitted curve in the direction sought with a large enough effect; inconclusive means small, poorly fitted or top-dose-only effect, or another doubt; inactive means no such curve, though single readings can be large; an effect the other way counts as inactive or inconclusive.
On the % scale 0 is the no-effect control and ±100 the full control effect; potency means the concentration at half of the fitted maximal effect.

Experiment: qHTS for Inhibitors of ATXN expression: Validation of Cytotoxic Assay (AID 588349);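 further: cells exposed to compound for 72 hr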
Settings: cytotoxicity counter-screen for ATXN expression inhibitors, cell viability; series mostly up to 57.1 µM; activity change, negative = cytotoxicity: at the top concentration
Method in brief: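 HEK293, compound dose series, 72 hr / 37 degrees C; viability via CellTiter Glo (intracellular ATP).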
For `CCCN(CCC)C1CCc2cccc(O)c2C1` (stereo not drawn), the “activity change, negative = cytotoxicity” value was -12.8%. For `N[C@@H](Cn1ccc(=O)[nH]c1=O)C(=O)O`, the “activity change, negative = cytotoxicity” value was -2.3%. For `COc1ccc2c(c1)[C@@]13CCCC[C@H]1[C@@H](C2)NCC3`, the “activity change, negative = cytotoxicity” value was -28.2%. For `Cc1c2ccncc2c(C)c2c1[nH]c1ccccc12`, the “activity change, negative = cytotoxicity” value was -24.3%. With `NCCc1ccc(S(=O)(=O)F)cc1` the “activity change, negative = cytotoxicity” value was -15.2%. In the case of `CN1CC[C@@]2(C)c3cc(O)ccc3N(C)C12` (stereo partly drawn), the Potency is reported as 28.2 µM (active). For `CC(C)NP(=O)(NC(C)C)OP(=O)(NC(C)C)NC(C)C`, the “activity change, negative = cytotoxicity” value was -10.8%. In the case of `CCCN1CCc2cccc3c2[C@H]1Cc1ccc(O)c(O)c1-3`, the Potency is reported as 35.5 µM (active). For `C=CCN1C[C@@H](C)N([C@H](c2ccc(C(=O)N(CC)CC)cc2)c2cccc(OC)c2)C[C@@H]1C`, the “activity change, negative = cytotoxicity” value was -1.16%. In the case of `O=C1C=CC(=O)C=C1`, the “activity change, negative = cytotoxicity” value is reported as 4.44%. With `CCCN(CCC)C1Cc2cc(OC)c(OC)cc2C1` the “activity change, negative = cytotoxicity” value was -8.58%. With `C[C@]12Cc3cn4c(nc3C=C1CCC1C2CC[C@@]2(C)[C@H]1CC[C@@]2(O)C#N)nc1ccccc14` (stereo partly drawn) the “activity change, negative = cytotoxicity” value was 5.48%. For `C[N+]1(C)C2CCC1CC(OC(=O)c1c[nH]c3ccccc13)C2` (stereo not drawn), the “activity change, negative = cytotoxicity” value was -0.584%. In the case of `CC(C)[C@@]1(NC(=O)[C@@H]2C[C@@H]3c4cccc5[nH]cc(c45)C[C@H]3N(C)C2)O[C@@]2(O)[C@@H]3CCCN3C(=O)[C@H](Cc3ccccc3)N2C1=O`, the “activity change, negative = cytotoxicity” value is reported as -26.3%. With `CN(N=O)c1ccc(O)c(O)c1` the “activity change, negative = cytotoxicity” value was -20.7%. For `CCCN1CC[C@@H]2c3cc(O)ccc3CC[C@@H]21`, the “activity change, negative = cytotoxicity” value was -22%.

Experiment: qHTS for Inhibitors of ATXN expression: Validation (AID 588378); further: nearly all actives have a fitted effect of over 75% in size
Settings: cell-based ATXN2 expression reporter assay, luminescence; series mostly up to 57.1 µM; activity change, negative = inhibition: at the top concentration
Method in brief: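 Validation of ATXN2 expression inhibitors uses a cell-based luciferase fusion reporter in HEK293 cells, with 24 h compound exposure and paired viability (fluorescence) and reporter (luminescence) end-point reads.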
In the case of `CCCN(CCC)C1CCc2cccc(O)c2C1` (stereo not drawn), the “activity change, negative = inhibition” value is reported as -3.37%. With `CC(N)Cc1c[nH]c2ccc(OCc3cccs3)cc12` (stereo not drawn) the Potency was 28.2 µM (active). With `O=c1c2ccccc2[se]n1-c1ccccc1` the “activity change, negative = inhibition” value was -10.8%. With `CC(C)(C)c1cc(C=C(C#N)C#N)cc(C(C)(C)C)c1O` the Potency was 0.631 µM (active). For `N[C@@H](Cn1ccc(=O)[nH]c1=O)C(=O)O`, the “activity change, negative = inhibition” value was -1.89%. In the case of `NCCc1ccc(S(=O)(=O)F)cc1`, the “activity change, negative = inhibition” value is reported as -18.7%. For `C=CCN1CC[C@]23c4c5ccc(O)c4O[C@@H]2/C(=N/N=C2\CC[C@@]4(O)C6Cc7ccc(O)c8c7[C@@]4(CCN6CC=C)[C@@H]2O8)CC[C@@]3(O)C1C5`, the Potency was 20 µM (active). For `CNc1ccc2oc(C[C@H]3O[C@@]4(CC[C@H]3C)O[C@H]([C@H](C)C(=O)c3ccc[nH]3)[C@H](C)C[C@H]4C)nc2c1C(=O)O`, the Potency was 3.16 µM (active). With `CC(C)NP(=O)(NC(C)C)OP(=O)(NC(C)C)NC(C)C` the “activity change, negative = inhibition” value was -5.52%. For `C=CCN1C[C@@H](C)N([C@H](c2ccc(C(=O)N(CC)CC)cc2)c2cccc(OC)c2)C[C@@H]1C`, the “activity change, negative = inhibition” value was 12.8%. With `O=C1C=CC(=O)C=C1` the “activity change, negative = inhibition” value was 0.699%. With `CCCN(CCC)C1Cc2cc(OC)c(OC)cc2C1` the “activity change, negative = inhibition” value was 11.9%. With `C[C@]12Cc3cn4c(nc3C=C1CCC1C2CC[C@@]2(C)[C@H]1CC[C@@]2(O)C#N)nc1ccccc14` (stereo partly drawn) the “activity change, negative = inhibition” value was 30%. In the case of `COc1ccc2c(c1)/C(=C/c1cnc[nH]1)C(=O)N2`, the Potency is reported as 2.82 µM (active). With `C[N+]1(C)C2CCC1CC(OC(=O)c1c[nH]c3ccccc13)C2` (stereo not drawn) the “activity change, negative = inhibition” value was 7.16%. In the case of `O=[N+]([O-])c1cc(O)c(O)c([N+](=O)[O-])c1`, the “activity change, negative = inhibition” value is reported as -9.97%. In the case of `CCn1cnc2c(Nc3cccc(Cl)c3)nc(N[C@@H]3CCCC[C@@H]3N)nc21`, the Potency is reported as 2.51 µM (active). For `CN(N=O)c1ccc(O)c(O)c1`, the “activity change, negative = inhibition” value was -22.3%. With `CCCN(CCC)CCc1c[nH]c2ccc(C(N)=O)cc12` the “activity change, negative = inhibition” value was -16%. With `CCCn1c(C)c(C(=O)c2ccc3ccccc3c2)c2ccccc21` the “activity change, negative = inhibition” value was 0.0447%. With `CCCN1CC[C@@H]2c3cc(O)ccc3CC[C@@H]21` the “activity change, negative = inhibition” value was -14.8%. In the case of `CN(N=O)c1cc(O)ccc1O`, the Potency is reported as 28.2 µM (active).
